{"source": "PubChem BioAssay (NCI)", "note": "About 83,000 compounds went through this panel and 20% of them were active in at least one assay; those are over-represented in the sample as a whole.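 Activity criterion: percent growth below 10, measured after cells in 96-well plates were exposed to a single compound concentration for 48 hours.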 Values without a mark were called inactive. Activity calls are given as the source filed them."}
{"test_system": "MDA-MB-468 breast", "assay": "NCI-60 one-dose screen, 48 h (100 = growth as untreated, 0 = no growth, -100 = all killed)", "conditions": "10 µM unless noted"}
{"smiles": "O=C(CC1(O)C(=O)Nc2ccccc21)c1ccc(C(=O)NCC2CCC3(CC2)OOC2(CCCCC2)OO3)cc1", "note": "(configuration not stated)", "growth": "53.7%"}
{"smiles": "C[C@]12CC[C@H]3[C@@H](C[C@@H]4SC(Nc5ccccc5)=N[C@@]45CC(O)CC[C@]35C)[C@@H]1CCC2O", "note": "(some centres not stated)", "growth": "-1% (active)"}
{"smiles": "CCCCCCCC[N+]12CN3CN(CN(C3)C1)C2", "growth": "93.4%"}
{"smiles": "CC1=C(CN)C2=C(C)C3(CC3)[C@@](C)(O)C(=O)C2=C1", "growth": "73.2%"}
{"smiles": "C[C@@H]1C[C@H]2C(=O)O[C@@H](C)C(NC(=O)[C@H](Cc3cc(F)cc(F)c3)NC(=O)Nc3ccc(OS(=O)(=O)F)cc3)C(=O)N3CCC[C@H]3C(=O)N3CCO[C@H](C)[C@H]3C(=O)N[C@@H](CO)C(=O)N2C1", "note": "(some centres not stated)", "growth": "-7.29% (active)"}
{"smiles": "C/C(Cc1ccc(Cl)cc1)=C(\\c1ccc(OCCN2CCOCC2)cc1)c1ccc(OC(=O)Cc2ccccc2)cc1", "growth": "88.7%"}
{"smiles": "C#Cc1ccc2c(c1)C(c1ccccc1F)=NCC(=O)N2C", "growth": "26%"}
